HepG2 tox: qHTS for Inhibitors of TGF-b: Cytotox Counterscreen | 410,000 tested, 0.76% active | Potency, µM (series often up to 46.1 µM), without a hit: top-dose activity change, negative = cytotoxicity, hits mostly cytotoxic | AID 588856, 2011 | HepG2 CAGA-GFP viability, ATP luminescence, 18 h; also: potency is read from the fitted curve at half-maximal effect
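CellTiter-Glo luminescence gave cytotoxicity after 18 hours at 37 degrees C. The cells were HepG2 CAGA-GFP in 1% FBS DMEM, stimulated with 500 pg/mL TGF-beta after compound addition. %Activity was normalised to no-cell wells (complete cell-killing) and DMSO (no toxicity), and curves were fitted and classified.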
DT40 TDP1 CPT: qHTS for Inhibitors of human tyrosyl-DNA phosphodiesterase 1 (TDP1): qHTS in cells in presence of CPT. chicken DT40 Tdp1-/-;hTDP1 cells + 20 nM CPT, ATP luminescence, 48 h. AID 686979, 2013. 420,000 tested, 12% active. Potency, µM (series often up to 46.2 µM), without a hit: at the top dose activity change, negative = growth inhibition, most hits filed as inhibitors; also: potency is read from the fitted curve at half-maximal effect; % is scaled to controls: 0 for no effect and ±100 for the full control effect; nearly all actives have a fitted effect of over 55% in size
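Chicken DT40 Tdp1-/- cells stably complemented with human TDP1 were seeded at 400 cells/well in medium containing 20 nM camptothecin, exposed to pin-transferred compounds, and grown at 37 °C for at least 48 hr. Viability was read as ATP luminescence.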
TDP1 block: qHTS Assay for Inhibitors of Tyrosyl-DNA Phosphodiesterase (TDP1); 350,000 tested, 0.28% active; recombinant TDP1, AlphaScreen DNA substrate cleavage; Tyrosyl-DNA phosphodiesterase 1 (Homo sapiens), Q9NUW8; AID 485290, 2010; Potency, µM (top dose mostly 130 µM), without a hit: at the highest dose activity change, negative = inhibition, usual class: inhibitors; also: potency is read from the fitted curve at half-maximal effect; % is scaled to controls: 0 for no effect and ±100 for the full control effect; nearly all actives have a fitted effect of over 40% in size
Target sequence (Q9NUW8 whole entry, looked up): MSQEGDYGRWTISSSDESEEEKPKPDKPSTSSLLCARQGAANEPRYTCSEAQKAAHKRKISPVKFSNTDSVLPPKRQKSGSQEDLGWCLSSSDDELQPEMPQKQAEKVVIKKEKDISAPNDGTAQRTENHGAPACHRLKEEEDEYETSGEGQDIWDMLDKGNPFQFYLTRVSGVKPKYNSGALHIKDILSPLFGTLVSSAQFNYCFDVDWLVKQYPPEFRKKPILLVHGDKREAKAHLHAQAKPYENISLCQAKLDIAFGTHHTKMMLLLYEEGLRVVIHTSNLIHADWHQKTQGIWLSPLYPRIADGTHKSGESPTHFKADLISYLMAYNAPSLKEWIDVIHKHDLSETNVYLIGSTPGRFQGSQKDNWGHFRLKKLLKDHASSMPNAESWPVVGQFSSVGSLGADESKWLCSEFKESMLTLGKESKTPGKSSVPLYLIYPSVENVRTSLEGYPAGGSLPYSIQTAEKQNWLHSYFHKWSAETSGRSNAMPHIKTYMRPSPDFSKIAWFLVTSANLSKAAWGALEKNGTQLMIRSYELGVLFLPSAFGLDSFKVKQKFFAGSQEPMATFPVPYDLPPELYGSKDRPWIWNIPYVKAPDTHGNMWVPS
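Steps: enzyme plus compound, 15 min RT; add biotin/phosphotyrosine-FITC oligonucleotide (15 nM final), react 5 min; add donor/acceptor beads (10 ug/ml final), 10 min; read AlphaScreen. Tdp1 at 1 nM final.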
TDP1 cell noCPT: qHTS for Inhibitors of human tyrosyl-DNA phosphodiesterase 1 (TDP1): qHTS in cells in absence of CPT | AID 686978, 2013 | 420,000 tested, 15% active | DT40 Tdp1-/- hTDP1 cells, no CPT, ATP luminescence, 48 h | Potency, µM (top dose mostly 46.2 µM), inactives show at the highest dose activity change, negative = growth inhibition, most hits filed as inhibitors; also: potency is read from the fitted curve at half-maximal effect; % is scaled to controls: 0 for no effect and ±100 for the full control effect; nearly all actives have a fitted effect of over 55% in size
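A cellular qHTS used chicken DT40 cells lacking endogenous Tdp1 but carrying stably transfected human TDP1. Compounds were applied without camptothecin, and cell growth kinetics were judged by ATP-dependent luminescence after ≥48 hr.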
TGFb SMAD3 inh: qHTS for Inhibitors of TGF-b | HepG2 CAGA-GFP TGF-b/SMAD3 reporter, GFP fluorescence, 18 h; TGF-beta stimulated, 500 pg/mL final | Potency, µM (series often up to 46.1 µM), for the others: at the highest dose activity, negative = inhibition, hits mostly inhibitors | 410,000 tested, 1.2% active; also: potency is read from the fitted curve at half-maximal effect; % is scaled to controls: 0 for no effect and ±100 for the full control effect; nearly all actives have a fitted effect of over 65% in size
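Inhibition was scored as loss of TGF-beta-induced (500 pg/mL final, 18 hours, 37 degrees C) GFP in HEPG2 cells carrying a CAGA-GFP reporter, in DMEM with 1% FBS. Well GFP was summed per cell; Activity was normalised to unstimulated and stimulated DMSO wells, then concentration-response fitting.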
IL1B secr inh: qHTS for Inhibitors of Inflammasome Signaling: IL-1-beta AlphaLISA Primary Screen; THP-1 LPS/ATP IL-1B secretion, AlphaLISA, 16 h; active compounds read low; activity change, % at 57.5 µM; 360,000 tested, 4.7% active; in the data active = activity change below about -50%; inconclusive = mostly about -30% to -49%; also: % is scaled to controls: 0 for no effect and ±100 for the full control effect
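THP-1 cells pretreated 1 hr with compounds (up to 57.5 uM final), then stimulated with LPS (250 ng/mL final) plus ATP (1.25 mM final); secreted IL-1B measured by AlphaLISA after 16 hr, decreased signal indicating inhibition.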
Starred values were filed as active, the others as inactive; ? = inconclusive; . = no result shown; [ ] = remark or other dose. Compounds with a hit are over-represented: about 18% of the library has one in this group of screens. Unless noted, calls follow the shape of the dose curve; as a rule, active = well fitted curve in the direction sought with a large enough effect; inconclusive = small, poorly fitted or top-dose-only effect, or another doubt; inactive = no such curve, though single readings can be large; an effect the other way counts as inactive or inconclusive.

SMILES | HepG2 tox | DT40 TDP1 CPT | TDP1 block | TDP1 cell noCPT | TGFb SMAD3 inh | IL1B secr inh
Cc1ccc(S(=O)(=O)N2CCN(C(=O)CSC(=S)N3CCCC3)CC2)c(C)c1 | 10µM* | 5.2µM* | 0%[56.1 µM] | 3.3µM* | 11µM* | 6
CCOC(=O)c1cccc(NC(=O)c2cc3cc4ccc(C)cc4nc3s2)c1 | 2% | 15µM* | 0% | 15µM* | -5% | .
COC(=O)c1cc(NC(=O)C2CCCN(S(=O)(=O)c3c(C)n[nH]c3C)C2)cc(C(=O)OC)c1 (stereo unspecified) | -6% | 27% | 2% | -10% | 7% | .
COc1ccc(C(CNC(=O)c2cccc(S(=O)(=O)N3CCCc4ccccc43)c2)N(C)C)cc1 (stereo unspecified) | -21% | ? | . | ? | ? | -54*
COc1ccc(Br)cc1C(=O)Nc1ccccc1N1CCCC1 | -23% | ? | . | ? | ? | -2
COc1ccc(-c2cc(C(=O)NCC(c3ccco3)N(C)C)c3ccccc3n2)cc1OC (stereo unspecified) | -12% | 23µM* | . | 15µM* | -11% | -23
COc1cccc(NC(=O)Cn2cc(S(=O)(=O)Cc3ccccc3F)c3ccccc32)c1 | -13% | 16µM* | 5% | 18µM* | -53% | .
CCc1cccc(C)c1NC(=O)CSc1nc2ccncc2[nH]1 | -15% | ? | 2% | ? | ? | 39
COc1cccc(CSc2nc3ccccc3cc2C=O)c1 | -31% | 1.2µM* | 1% | 1µM* | ? | 49
CNc1n[nH]c(=S)s1 | 17% | 5% | . | -10% | 28% | 20
COc1cc2oc(=O)c(CC(=O)NCc3ccc(OC)c(OC)c3)c(C)c2cc1Cl | 4% | -12% | 5% | ? | 8% | .
CC1(C(=O)Nc2ccc3c(c2)OCCO3)CCN1C(=O)C/C=C/c1ccccc1 (stereo unspecified) | 2% | 29µM* | . | ? | ? | -6
C/C(=N/NC(=O)c1nnn(-c2nonc2N)c1CSc1ccc(Cl)cc1)c1ccncc1 | 4% | -23% | . | ? | 2% | 5
COc1ccc2c(c1)c(CC(=O)OCC(=O)N(C)C)c(C)n2C(=O)c1ccc(Cl)cc1 | -6% | 7% | . | -14% | -12% | 16
COCc1ccc(-c2c(-c3ccc(OC)cc3)oc(=O)c3cc(OC)c(OC)cc23)cc1 | -1% | ? | -9% | 23µM* | -24% | 28
O=C(NCC1CC1)[C@]1(C(F)(F)F)C[C@H](CCC2CCCCC2)CCCO1 | -58% | ? | -3% | 23µM* | -19% | 38
O=C(CCC(=O)c1cccs1)OCC(=O)c1ccccc1F | -1% | -24% | 4% | -86% | 11% | -8
CC(=O)N/C(=N\c1nc(C)cc(C)n1)Nc1ccccc1Cl | -2% | 16% | . | -2% | -17% | 58
O=C(Nc1c(F)cccc1F)c1ccc2c(c1)CCN2S(=O)(=O)c1ccccc1 | -17% | ? | 0% | -7% | -13% | -67*
O=c1c2cc3c(cc2nc2sc(Nc4cccc([N+](=O)[O-])c4)nn12)OCO3 | -8% | -12% | -8% | -7% | 0% | .
COc1ccc(N(CC(=O)Nc2ccc(S(=O)(=O)N3CCOCC3)cc2)S(=O)(=O)c2ccc(F)cc2)cc1 | -4% | ? | 3% | ? | -2% | -12
C/C=C\C=C\C(=O)Nc1cccc(C2=NOC3(C2)C[C@@H](C(N)=O)N(C(=O)C(c2ccccc2)c2ccccc2)C3)c1 (stereo partly specified) | -1% | ? | 2% | ? | ? | ?
Cc1ccc(NC(=O)CCC(=O)Nc2nnc(C3CCCCC3)s2)cc1 | -17% | 13% | 4% | 2% | 1% | 13
O=C(Nc1ccc(NC(=O)c2ccco2)c(Cl)c1)c1ccccc1 | -11% | ? | -8% | 23µM* | 1% | ?
COc1ccc(CNC(=O)c2ccc(CS(=O)(=O)Cc3ccccc3F)o2)cc1 | -20% | ? | 0% | 16µM* | -15% | 2
SMILES | HepG2 tox | DT40 TDP1 CPT | TDP1 block | TDP1 cell noCPT | TGFb SMAD3 inh | IL1B secr inh
O=C(c1ccc(-c2ccccc2)cc1)N1CCN(c2ccc3c(c2)C2CC3CCN2C(=O)OCc2ccccc2)CC1 (stereo unspecified) | 12% | ? | . | ? | ? | -8
COc1ccc(OC)c(NC(=O)CSCc2cnn(-c3ccccc3)c2-n2cccc2)c1 | -5% | ? | 10% | 16µM* | -7% | -11
O=S(=O)(c1ccsc1)N1CCN(c2nc(-c3cccs3)nc3ccccc23)CC1 | . | . | -5% | . | . | .
CC(=O)N1C(=O)CC(C)N(C(C)=O)c2ccc([N+](=O)[O-])cc21 (stereo unspecified) | -2% | -14% | 0% | 0% | 6% | -3
Cc1ccccc1CS(=O)(=O)Cc1ccc(C(=O)NCc2ccc(F)cc2)o1 | 1% | ? | 0% | 16µM* | -12% | .
COc1cccc(CNC(=O)N2CCc3c(sc4c3CCCC4)C2c2ccc(F)cc2)c1 (stereo unspecified) | -18% | ? | 1% | 15µM* | -5% | .
CCN1C(Nc2ccccc2)=NC[C@@H]1CC(C)C | 19% | 1% | . | 10% | 2% | 11
[O-][N+]12CCCc3cccc(c31)CCC2 | -4% | ? | . | ? | -18% | .
COc1ccc(CNC(=O)C2(C)Cc3c(-c4cccc(NC(C)=O)c4)ccnc3O2)cc1OC (stereo unspecified) | -10% | ? | . | 18µM* | 20% | 31
CCOC(=O)C[C@H]1c2cc(F)ccc2S(=O)(=O)N1Cc1cc(OC)c(OC)c(OC)c1 | -15% | 10µM* | . | 11µM* | ? | .
O=C(Nc1ccc(Cl)c(Cl)c1)Oc1ccc(NC(=O)c2ccco2)cc1 | -47% | ? | 1% | 26µM* | ? | -88*
CCCCn1nc(NC(=O)c2cccs2)c2cc3cc(OC)ccc3nc21 | 4% | 18µM* | . | 23µM* | ? | 4
c1ccc(CNc2ncnc3nc[nH]c23)nc1 | -8% | -2% | 2% | 2% | -17% | 28
